Inconclusive results are not listed. The source made the active and inactive calls. Calls come from the whole dose curve; as a rule, active = well fitted curve in the direction sought with a large enough effect; inconclusive = small, poorly fitted or top-dose-only effect, or another doubt; inactive = no such curve, though single readings can be large; an effect the other way counts as inactive or inconclusive.
Key:
[1] = qHTS assay for measurement of the activity of small molecule inhibitors on Zika virus induced Caspase-3 activity in human iPSC derived neural progenitor cells (hNPCs) (AID 1224857); note: nearly all actives have a fitted effect of over 65% in size; note: potency is the fitted concentration of half-maximal effect
Outline: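 Human iPSC-derived neural progenitor cells pretreated 1 hr with compounds, then infected with Zika virus (2 FFU/cell) for 6 hours at 37 C. Caspase-3/7 measured by Caspase-Glo luminescence; % inhibition calculated from induction scaled to uninfected (0%) and infected (100%) wells.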

[2] = qHTS assay for measurement of the activity of small molecule inhibitors on Zika virus induced Caspase-3 activity in human astrocytoma cells (AID 1224859)
Outline: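 SNB-19 astrocytoma cells, 250/well, pretreated 1 h with compounds, then Zika virus at 2 FFU/cell for 6 h at 37 C; Caspase-Glo 3/7 luminescence after 30 min; percent inhibition normalised to uninfected and infected controls.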

[3] = qHTS assay to identify small molecule inhibitors of chordoma cells - UCH-1 (AID 1259355); note: nearly all actives have a fitted effect of over 55% in size; note: potency is the fitted concentration of half-maximal effect; series mostly up to about 46 µM
Outline: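 Luminescent ATP read-out (CellTiter-Glo, 30min at room temperature) measured viability of UCH-1 cells exposed for 48hr to test drugs at 15 concentrations, co-dosed with a five-agent combination of auranofin, camptothecin, doxorubicin, rubitecan and topotecan.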

[4] = qHTS assay to identify small molecule inhibitors of chordoma cells - UCH-2 (AID 1259356); note: potency is the fitted concentration of half-maximal effect
[5] = P-glycoprotein substrates identified in KB-8-5-11 adenocarcinoma cell line, qHTS therapeutic library screen (AID 1346987); note: nearly all actives have a fitted effect of over 65% in size; note: potency is the fitted concentration of half-maximal effect
Outline: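 KB-8-5-11: colchicine-selected sub-line of KB-3-1 over-expressing P-gp; assay medium lacked colchicine. 72 h drug exposure at 37 degree C, CellTiter-Glo.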

Measured: Potency

NC(=O)c1ccccc1O
inactive: all assays above

CCCN(CCC)S(=O)(=O)c1ccc(C(=O)O)cc1
inactive: all assays above

Nc1nc(-c2ccccc2)c(Br)c(=O)[nH]1
inactive: all assays above

Cc1cn([C@H]2C[C@H](F)[C@@H](CO)O2)c(=O)[nH]c1=O
inactive: all assays above

CCCc1ncc(C[n+]2ccccc2C)c(N)n1
inactive: all assays above

CC(=O)NO
inactive: all assays above

CC(=O)OCC(=O)[C@H]1CC[C@H]2[C@@H]3CCC4=CC(=O)CC[C@]4(C)[C@H]3CC[C@]12C
active: [5] 7.31 µM
inactive: all other assays above

COc1ccc(-c2cc(C(F)F)nn2-c2ccc(S(N)(=O)=O)cc2)cc1F
inactive: all assays above

CN(C)CCOC(=O)C(c1ccccc1)C1(O)CCCC1 (stereo not given)
inactive: all assays above

COc1ccc2c(c1)c1c3n2CCN(C)C3=NCC1
inactive: all assays above

CCOC(=O)c1c(N)sc2c1CCN(Cc1ccccc1)C2
inactive: all assays above

CCN1/C(=C/C=C/c2sc3ccccc3[n+]2CC)Sc2ccccc21
inactive: [2]
active: [1] 3.16 µM | [3] 7.94 µM | [4] 5.8 µM | [5] 18.4 µM

CCc1cc(Cl)c(OC)c(C(=O)NC[C@@H]2CCCN2CC)c1O
inactive: all assays above

CNCCc1ccccn1
inactive: all assays above

O=C(O)C1(C(=O)O)CCC1.[NH2-].[NH2-].[Pt+2]
inactive: all assays above

CC(=O)N[C@@H](CCC(=O)O)C(=O)O
inactive: all assays above

CC(=O)Nc1ncc([N+](=O)[O-])s1
inactive: all assays above

O=C(c1ccc(F)cc1)C1CCN(CCn2c(=S)[nH]c3ccccc3c2=O)CC1
inactive: all assays above

CC(C)(C)NC[C@H](O)COc1cccc2c1CCCC2=O
inactive: all assays above

Cc1ncc(CO)c(C=O)c1O
inactive: all assays above

CN(C)CCN1C(=O)c2ccccc2N(C)c2ccccc21
inactive: all assays above

CC(=O)Oc1ccc(C)cc1
inactive: all assays above

O=C(O)CCNC(=O)c1ccccc1
inactive: all assays above

O=C1C(CCS(=O)c2ccccc2)C(=O)N(c2ccccc2)N1c1ccccc1 (stereo not given)
inactive: all assays above

Cn1c(=O)c2[nH]c(Br)nc2n(C)c1=O
inactive: all assays above

CC(=O)O[C@H]1C[C@@H]2CC[C@@H]3[C@H](CC[C@@]4(C)[C@H]3C[C@H]([N+]3(C)CCCCC3)[C@@H]4OC(C)=O)[C@@]2(C)C[C@@H]1N1CCCCC1
inactive: all assays above

CCCCCCCCCCC[C@@H](C[C@@H]1OC(=O)[C@H]1CCCCCC)OC(=O)[C@H](CC(C)C)NC=O
inactive: all assays above

Nc1ccc(S(=O)(=O)Nc2cnc3ccccc3n2)cc1
inactive: all assays above

CCCCC(CC)COC(=O)/C=C/c1ccc(OC)cc1 (stereo not given)
inactive: all assays above

C/C=C/c1ccc(O)c(OC)c1
inactive: all assays above

NS(=O)(=O)c1ccc(Cl)c(S(N)(=O)=O)c1
inactive: all assays above

COc1ccc(/C=N/NC(=O)c2ccncc2)cc1OC
inactive: all assays above

C[N+]12CCC(CC1)C(OC(=O)C(O)(c1ccccc1)c1ccccc1)C2 (stereo not given)
inactive: all assays above

Source: PubChem BioAssay (NCATS)
